Among the data in ChEMBL document CHEMBL3988442, “University of Dundee, Small-Polar-MMV Screening Library” (2021) are Percent Effect values, retold here.

For some assays here: Results with a measured potency or affinity are listed apart.

Design in all cases: scale not given: direction of the effect not stated beside the values
Assay [1] addresses Protein translocase subunit SecA (Escherichia coli (strain K12)) (UniProt P10408). Description: Assay to Identify E. coli SecA ATPase Inhibitors. In kind it is functional. As to conditions: 30 µM.
Assay [2] deals with T1, Ubiquitin-activating enzyme e1, putative (Leishmania donovani (strain BPK282A1)) (UniProt E9BSI1).
T1 sequence (whole entry): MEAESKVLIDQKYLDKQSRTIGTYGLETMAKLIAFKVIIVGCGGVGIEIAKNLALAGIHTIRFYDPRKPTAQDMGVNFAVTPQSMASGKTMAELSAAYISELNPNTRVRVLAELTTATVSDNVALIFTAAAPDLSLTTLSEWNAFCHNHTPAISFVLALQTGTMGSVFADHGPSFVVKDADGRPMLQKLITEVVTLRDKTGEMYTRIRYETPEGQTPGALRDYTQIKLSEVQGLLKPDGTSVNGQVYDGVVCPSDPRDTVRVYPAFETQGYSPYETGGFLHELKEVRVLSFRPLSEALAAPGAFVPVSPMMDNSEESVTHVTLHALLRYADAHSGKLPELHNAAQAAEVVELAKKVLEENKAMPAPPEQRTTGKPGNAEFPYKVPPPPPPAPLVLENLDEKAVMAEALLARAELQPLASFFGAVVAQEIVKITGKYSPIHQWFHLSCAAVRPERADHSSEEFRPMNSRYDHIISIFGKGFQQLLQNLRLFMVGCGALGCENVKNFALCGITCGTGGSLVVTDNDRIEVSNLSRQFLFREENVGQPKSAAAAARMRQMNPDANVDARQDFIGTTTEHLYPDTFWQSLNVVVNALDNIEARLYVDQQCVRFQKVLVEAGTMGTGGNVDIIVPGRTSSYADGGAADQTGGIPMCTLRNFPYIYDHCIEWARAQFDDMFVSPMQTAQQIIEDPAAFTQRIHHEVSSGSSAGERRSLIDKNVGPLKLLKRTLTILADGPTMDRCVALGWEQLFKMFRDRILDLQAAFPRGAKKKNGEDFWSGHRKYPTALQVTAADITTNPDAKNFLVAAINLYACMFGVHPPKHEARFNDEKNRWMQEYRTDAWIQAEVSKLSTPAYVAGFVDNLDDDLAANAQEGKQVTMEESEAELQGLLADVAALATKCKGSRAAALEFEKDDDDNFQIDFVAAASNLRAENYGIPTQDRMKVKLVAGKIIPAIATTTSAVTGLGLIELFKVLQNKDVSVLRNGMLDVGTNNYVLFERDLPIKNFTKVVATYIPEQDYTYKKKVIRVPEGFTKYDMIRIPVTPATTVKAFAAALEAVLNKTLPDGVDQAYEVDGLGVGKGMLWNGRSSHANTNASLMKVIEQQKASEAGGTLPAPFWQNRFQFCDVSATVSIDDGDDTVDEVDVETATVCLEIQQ
Nature of the assay: Leishmania donovani Ubiquitin Activating Enzyme (LdE1). Format: functional. As to conditions: 30 µM.

Assay [3] deals with T2, Aspartate--tRNA(Asp/Asn) ligase (Mycobacterium tuberculosis (strain ATCC 25618 / H37Rv)) (UniProt P9WFW3).
T2 sequence (whole entry): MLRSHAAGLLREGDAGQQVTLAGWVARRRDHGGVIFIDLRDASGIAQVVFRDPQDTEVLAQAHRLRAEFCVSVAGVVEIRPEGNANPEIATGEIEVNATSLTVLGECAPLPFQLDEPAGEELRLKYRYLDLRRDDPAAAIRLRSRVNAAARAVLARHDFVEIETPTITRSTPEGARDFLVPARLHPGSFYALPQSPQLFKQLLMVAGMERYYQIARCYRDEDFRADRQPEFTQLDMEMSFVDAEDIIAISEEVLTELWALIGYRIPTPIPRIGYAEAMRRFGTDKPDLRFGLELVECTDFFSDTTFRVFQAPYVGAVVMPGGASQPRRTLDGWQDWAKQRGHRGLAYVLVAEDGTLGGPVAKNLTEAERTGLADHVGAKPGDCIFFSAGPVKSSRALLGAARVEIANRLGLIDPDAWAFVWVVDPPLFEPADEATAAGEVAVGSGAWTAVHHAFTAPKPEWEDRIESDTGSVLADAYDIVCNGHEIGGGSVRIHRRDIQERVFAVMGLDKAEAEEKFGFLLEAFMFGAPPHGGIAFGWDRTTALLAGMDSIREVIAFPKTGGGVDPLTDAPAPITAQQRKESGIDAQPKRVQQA
Description: Assay for Asp RNA synthetase-1 from Mycobacterium tuberculosis. Format: functional. As to conditions: 30 µM.

In assay [4] the target is AMP-activated protein kinase, AMPK (Homo sapiens) (UniProt P54646+O43741+P54619+Q9UGJ0+Q9Y478+Q13131+Q9UGI9). Description: AMP-dependent Kinase enzyme assay. An in vitro enzyme assay that detects ADP turnover that is directly proportional to AMPK activity. This uses naive AMPK that is activated during the assay with MK-8722. As to conditions: 30 µM. In kind it is functional.

The target in assay [5] is Sialic acid-binding Ig-like lectin 9 (Homo sapiens) (UniProt Q9Y336). Nature of the assay: Hs-Siglec9 ALPHAscreen SOP 20170721. To be noted: 10 µM. On the technique in general: Alpha assays give light when donor and acceptor beads are brought close together.
Chain of Sialic acid-binding Ig-like lectin 9 (Homo sapiens) (Q9Y336 whole entry): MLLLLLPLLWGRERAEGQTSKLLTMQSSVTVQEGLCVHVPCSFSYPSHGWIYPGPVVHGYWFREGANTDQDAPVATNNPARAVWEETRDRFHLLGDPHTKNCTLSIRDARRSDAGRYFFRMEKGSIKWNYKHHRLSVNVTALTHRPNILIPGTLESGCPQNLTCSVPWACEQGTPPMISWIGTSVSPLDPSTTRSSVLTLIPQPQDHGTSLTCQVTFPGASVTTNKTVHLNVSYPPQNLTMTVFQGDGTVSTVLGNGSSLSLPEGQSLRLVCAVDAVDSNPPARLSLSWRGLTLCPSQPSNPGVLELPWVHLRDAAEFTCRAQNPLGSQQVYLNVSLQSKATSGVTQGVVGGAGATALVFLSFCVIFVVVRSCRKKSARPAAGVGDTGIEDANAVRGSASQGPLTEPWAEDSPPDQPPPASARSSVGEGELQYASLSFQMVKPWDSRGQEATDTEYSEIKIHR
The test system of assay [6] is Trypanosoma cruzi. Nature of the assay: Trypanosoma cruzi phosphomannomutase and mannose-1-phosphate guanylyltransferase assay. Format: functional. As to conditions: 10 µM.
Assay [7] has as its target T3, Arginase-2, mitochondrial (Homo sapiens) (UniProt P78540).
T3 sequence (whole entry): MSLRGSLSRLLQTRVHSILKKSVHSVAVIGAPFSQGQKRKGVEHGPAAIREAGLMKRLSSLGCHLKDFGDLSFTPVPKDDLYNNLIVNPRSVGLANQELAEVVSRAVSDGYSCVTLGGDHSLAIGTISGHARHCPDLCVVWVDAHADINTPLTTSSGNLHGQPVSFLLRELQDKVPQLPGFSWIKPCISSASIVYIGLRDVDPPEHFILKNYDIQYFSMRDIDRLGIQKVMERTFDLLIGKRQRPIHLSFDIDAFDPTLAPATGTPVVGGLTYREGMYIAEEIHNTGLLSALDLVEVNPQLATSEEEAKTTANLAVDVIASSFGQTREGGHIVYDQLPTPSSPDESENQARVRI
Nature of the assay: in vitro enzyme assay to detect the production of urea directly proportional to the activity of Arginase II. Also: in the data most compounds retested in dose-response had high values. Format: functional. To be noted: 33.3 µM.

In assay [8] the target is T4, Proteasome subunit beta (Trypanosoma cruzi) (UniProt O96673).
T4 sequence (whole entry): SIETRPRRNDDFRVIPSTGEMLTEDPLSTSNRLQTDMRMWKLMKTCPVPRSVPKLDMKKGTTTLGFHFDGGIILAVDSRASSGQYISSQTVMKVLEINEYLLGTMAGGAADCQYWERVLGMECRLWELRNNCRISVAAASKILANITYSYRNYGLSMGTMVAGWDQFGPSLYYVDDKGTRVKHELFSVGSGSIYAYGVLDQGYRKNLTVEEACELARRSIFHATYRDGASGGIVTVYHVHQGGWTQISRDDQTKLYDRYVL
Description: Trypanosoma cruzi proteasome chymotrypsin-like activity (TcProtChymo) assay. Also: in the data most compounds retested in dose-response had high values. Format: functional. As to conditions: 9.37 µM.

Assay [9] is filed under the species Homo sapiens. Nature of the assay: To identify inhibition of the IFN signalling (Jak-Stat) pathway via expression of an eGFP reporter gene under the control of an IFN-stimulated response element (ISRE) containing MxA promoter. As to conditions: 30 µM. Format: functional.
The target of assay [10] is Shiga toxin 2 (Escherichia coli O157:H7) (UniProt P09385+P09386). Description: E. coli 0.157:H7 Shiga Toxin SOP - stx2 screening assay. To be noted: 30 µM. In kind it is functional.
Assay [11] has as its target T5, Tyrosyl-tRNA synthetase, putative (Trypanosoma cruzi (strain CL Brener)) (UniProt Q4DSP6).
T5 sequence (whole entry): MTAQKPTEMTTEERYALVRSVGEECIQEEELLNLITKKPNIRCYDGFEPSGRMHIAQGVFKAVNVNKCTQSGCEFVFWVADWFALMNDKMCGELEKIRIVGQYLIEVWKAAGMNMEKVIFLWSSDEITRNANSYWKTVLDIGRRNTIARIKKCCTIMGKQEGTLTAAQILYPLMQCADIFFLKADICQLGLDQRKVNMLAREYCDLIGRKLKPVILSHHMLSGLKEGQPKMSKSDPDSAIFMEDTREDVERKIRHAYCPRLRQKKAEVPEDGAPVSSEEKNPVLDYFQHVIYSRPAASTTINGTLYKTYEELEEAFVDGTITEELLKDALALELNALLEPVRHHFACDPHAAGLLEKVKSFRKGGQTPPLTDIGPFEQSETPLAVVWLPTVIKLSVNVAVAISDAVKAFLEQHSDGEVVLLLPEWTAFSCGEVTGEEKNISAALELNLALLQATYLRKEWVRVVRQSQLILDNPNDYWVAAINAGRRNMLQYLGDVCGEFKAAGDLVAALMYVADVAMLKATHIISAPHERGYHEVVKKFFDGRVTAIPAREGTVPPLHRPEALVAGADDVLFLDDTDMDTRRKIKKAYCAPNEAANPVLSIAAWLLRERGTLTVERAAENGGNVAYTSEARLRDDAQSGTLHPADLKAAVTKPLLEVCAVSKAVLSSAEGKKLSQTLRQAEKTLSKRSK
Description: Trypanosoma cruzi tyrosyl tRNA synthetase (TcYRS) _High Tyrosine SOP. Also: in the data most compounds retested in dose-response had high values. To be noted: 30 µM. Format: functional.

In assay [12] the target is T5, Tyrosyl-tRNA synthetase, putative (Trypanosoma cruzi (strain CL Brener)). Description: Trypanosoma cruzi tyrosyl tRNA synthetase (TcYRS) SOP. In kind it is functional. To be noted: 30 µM.
The target in assay [13] is Chromo domain-containing protein 1 (Saccharomyces cerevisiae (strain ATCC 204508 / S288c) (Baker's yeast)) (UniProt P32657). Nature of the assay: ScCHD-1 Enzyme Inhibition Assay. Also: in the data most compounds retested in dose-response had high values. Format: functional. To be noted: 30 µM.
Chain of Chromo domain-containing protein 1 (Saccharomyces cerevisiae (strain ATCC 204508 / S288c) (Baker's yeast)) (P32657 whole entry, the tested form may be a part): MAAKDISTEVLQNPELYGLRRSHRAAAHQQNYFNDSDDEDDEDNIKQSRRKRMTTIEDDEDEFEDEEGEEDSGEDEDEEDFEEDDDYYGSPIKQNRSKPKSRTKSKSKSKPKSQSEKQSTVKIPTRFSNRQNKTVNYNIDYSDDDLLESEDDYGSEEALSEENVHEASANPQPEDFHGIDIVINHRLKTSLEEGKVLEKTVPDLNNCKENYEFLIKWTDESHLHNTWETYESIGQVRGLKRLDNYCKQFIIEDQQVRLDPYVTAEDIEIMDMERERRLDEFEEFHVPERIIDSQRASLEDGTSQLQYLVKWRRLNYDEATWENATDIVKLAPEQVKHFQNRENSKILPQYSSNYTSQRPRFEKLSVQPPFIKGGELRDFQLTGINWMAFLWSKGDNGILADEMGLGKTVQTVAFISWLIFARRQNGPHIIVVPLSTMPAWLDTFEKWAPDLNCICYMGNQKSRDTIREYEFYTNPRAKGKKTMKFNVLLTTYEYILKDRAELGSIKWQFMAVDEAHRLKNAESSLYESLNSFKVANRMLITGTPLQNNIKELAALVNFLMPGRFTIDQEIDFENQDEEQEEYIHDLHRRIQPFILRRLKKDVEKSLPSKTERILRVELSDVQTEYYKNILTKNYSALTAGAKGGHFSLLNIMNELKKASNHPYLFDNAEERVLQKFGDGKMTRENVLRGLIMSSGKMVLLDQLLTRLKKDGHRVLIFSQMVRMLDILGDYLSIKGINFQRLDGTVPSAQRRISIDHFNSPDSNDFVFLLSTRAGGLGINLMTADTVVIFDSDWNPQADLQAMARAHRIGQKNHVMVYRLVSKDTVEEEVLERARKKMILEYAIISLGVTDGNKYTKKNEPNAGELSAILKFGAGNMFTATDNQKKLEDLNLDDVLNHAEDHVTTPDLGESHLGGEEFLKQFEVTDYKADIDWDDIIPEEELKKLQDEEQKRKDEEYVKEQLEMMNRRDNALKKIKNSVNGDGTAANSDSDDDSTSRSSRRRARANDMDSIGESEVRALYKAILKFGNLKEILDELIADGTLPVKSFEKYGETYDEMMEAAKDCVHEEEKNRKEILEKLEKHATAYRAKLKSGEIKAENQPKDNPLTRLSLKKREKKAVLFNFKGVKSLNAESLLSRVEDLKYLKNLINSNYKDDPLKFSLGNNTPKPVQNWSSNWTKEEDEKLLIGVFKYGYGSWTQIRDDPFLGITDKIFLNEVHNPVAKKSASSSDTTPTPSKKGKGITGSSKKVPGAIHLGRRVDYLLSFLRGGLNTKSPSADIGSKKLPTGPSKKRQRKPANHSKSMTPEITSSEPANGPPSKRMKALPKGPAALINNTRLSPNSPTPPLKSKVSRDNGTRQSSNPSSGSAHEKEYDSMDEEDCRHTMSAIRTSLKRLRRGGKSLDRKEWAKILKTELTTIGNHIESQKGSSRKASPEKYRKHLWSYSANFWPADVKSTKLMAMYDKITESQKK

Chain of Protein translocase subunit SecA (Escherichia coli (strain K12)) (P10408 whole entry): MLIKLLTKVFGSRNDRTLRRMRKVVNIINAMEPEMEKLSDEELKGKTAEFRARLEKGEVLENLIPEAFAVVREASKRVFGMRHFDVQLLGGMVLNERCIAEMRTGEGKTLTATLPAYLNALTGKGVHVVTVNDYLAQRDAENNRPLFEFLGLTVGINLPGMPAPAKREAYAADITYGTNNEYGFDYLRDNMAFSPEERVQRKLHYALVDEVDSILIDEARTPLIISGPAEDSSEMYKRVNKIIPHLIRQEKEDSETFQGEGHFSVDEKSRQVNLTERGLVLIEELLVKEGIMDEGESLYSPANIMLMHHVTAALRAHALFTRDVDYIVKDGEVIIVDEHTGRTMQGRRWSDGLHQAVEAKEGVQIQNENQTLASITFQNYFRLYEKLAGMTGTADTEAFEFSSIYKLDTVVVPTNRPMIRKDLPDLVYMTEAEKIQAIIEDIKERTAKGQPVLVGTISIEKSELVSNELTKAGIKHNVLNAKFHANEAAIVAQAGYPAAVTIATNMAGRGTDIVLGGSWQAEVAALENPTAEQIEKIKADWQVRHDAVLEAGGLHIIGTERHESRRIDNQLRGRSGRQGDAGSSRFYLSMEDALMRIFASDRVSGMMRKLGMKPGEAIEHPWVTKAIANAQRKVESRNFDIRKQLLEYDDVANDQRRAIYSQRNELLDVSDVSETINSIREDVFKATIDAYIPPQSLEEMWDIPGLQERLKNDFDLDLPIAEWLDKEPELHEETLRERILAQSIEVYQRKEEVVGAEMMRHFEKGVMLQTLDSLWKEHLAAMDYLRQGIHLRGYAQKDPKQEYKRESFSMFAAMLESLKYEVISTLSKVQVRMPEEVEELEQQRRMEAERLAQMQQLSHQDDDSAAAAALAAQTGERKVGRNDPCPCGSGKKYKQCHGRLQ

With `CCN(CC)C(=O)c1ccc(NC(=O)CNc2ccc(F)cc2Cl)cc1`, the Percent Effect in assay [1] is -1.29%; in assay [2] it was 10.5%; in assay [3] it was 5.36%; in assay [4] it was 5.61%; in assay [5], 3.25%; in assay [6] it was 2.04%. Moreover, the Percent Effect was 0% in [7]; 16.6% in [8]; -29.3% in assay [9]; -38.1% in [10]; 9.57% in assay [11]; 15.6% in assay [12]. In addition, the Percent Effect in assay [13] was -3.17%.
Take `CCCN1CCN(Cc2nccn2CC)C(C)C1` (stereo not given): the Percent Effect in [1] was -1.91%; in assay [2], 13.5%; in assay [3], 1.06%; in assay [4], -5.87%; in assay [5] it was -10.4%; in [6], -2.54%. The Percent Effect in assay [7] is -1.67%; in [8], 8.54%; in assay [9], 32.2%; in [10], -11.5%; in assay [11], 8.91%; in assay [12], 8.54%. The Percent Effect in assay [13] is -3.53%.
Turning to `Cc1cccc(CN2C[C@@H]3CCCO[C@@H]3[C@H](NS(C)(=O)=O)C2)n1`, the Percent Effect in assay [1] was -4.89%; in assay [2], 21.3%; in assay [3] it was 4.75%; in assay [4] it was -6.76%; in assay [5], -3.19%; in assay [6] it was 5.99%. Also, the Percent Effect is -50.4% in [7]; 11.1% in assay [8]; -3.89% in [9]; -20.3% in assay [10]; 7.29% in assay [11]; 25% in assay [12]. Also, in [13], the Percent Effect was -7.06%.
On to `O=C(Nc1cccnc1)[C@H]1COC[C@H]2CN(C3CCCC3)C[C@H]21`, for which the Percent Effect was -5.23% in assay [1]; 8.11% in assay [2]; 5.33% in assay [3]; 1.79% in [4]; 1.44% in [5]; 2.15% in [6]. For the same compound, the Percent Effect is 3.33% in assay [7]; 10.2% in assay [8]; -5.51% in assay [9]; -10.3% in [10]; 4.95% in [11]; 11% in assay [12]. The Percent Effect in assay [13] was -4.54%.
For the compound `c1cnc(NC[C@@H]2CCC[C@@H]3CN(Cc4cccnc4)C[C@@H]32)nc1`, the Percent Effect was 0.229% in assay [1]; 10.8% in [2]; -0.324% in assay [3]; -2.93% in assay [4]; -7.32% in [5]; 1.56% in assay [6]. Further, the Percent Effect was 25.4% in [7]; 15.5% in assay [8]; 10.2% in assay [9]; -34.3% in assay [10]; 13.9% in [11]; 18.3% in assay [12]. For the same compound, in [13], the Percent Effect is -3%.
